# Values without a mark were called inactive. Inconclusive results are not listed. Entries that show only a call come without a potency. Activity calls are given as the source filed them. Unless noted, the call rests on the fitted dose curve; in most records, active means well fitted curve in either direction with a large enough effect (not every such curve was filed as active); inconclusive means small, poorly fitted or top-dose-only effect, or another doubt; inactive means flat fitted curve, though single readings scatter.
# Key:
# [1] = target: Lysosomal acid glucosylceramidase (Homo sapiens) (UniProt P04062); assay: Glucocerebrosidase-p2 (AID 348; in the data active means potency below about 10 µM; further: potency means the concentration at half of the fitted maximal effect); details: purified GBA, blue fluorogenic substrate, 40 min
# In short: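 Normal human glucocerebrosidase (0.2 nM) with blue fluorogenic substrate (80 uM final) in citrate/phosphate pH 5.9 with 10mM sodium taurocholate, 0.01% tween-20; 40 min RT, NaOH/glycine stop; fluorescence Ex 365/Em 440; AC50 from a titration from 0.6 nM upwards.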
# [2] = AP1 Signaling Pathway (AID 357); details: ME-180 AP-1-bla reporter, EGF-induced, beta-lactamase ratio, 5 h; series mostly up to 17.2 µM;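 further: ME-180 reporter cells stimulated with EGF at its EC50 level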
# In short: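 First, ME-180 AP-1-bla cells were cultured overnight at 37 °C in low-serum Opti-MEM. Next, titrated compounds with EC50 EGF were incubated 5 hours. Finally, CCF4 was added for 2.5 hours and the 460/530 nm ratio recorded.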
# [3] = target: Cytochrome P450 1A2 (Homo sapiens) (UniProt P05177); assay: p450-cyp1a2 (AID 410; calls by dose curve; further: potency means the concentration at half of the fitted maximal effect); details: recombinant CYP1A2, luciferin-ME demethylation, luminescence; series mostly up to 57 µM
# In short: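 20nM CYP1A2, 100uM Luciferin-ME (=Km), 100mM KPO4; cpd 10 min RT; +NADPH regen, 60 min RT; stop/detect 20 min; luminescence. Normalized to furafylline 57 uM = full inhibition.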
# [4] = NFAT Signaling Pathway (AID 444); details: Jurkat NFAT-bla M1, carbachol, beta-lactamase ratio, 5 h; series mostly up to 17.2 µM;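 further: carbachol stimulus at about its EC50 of 1 µM final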
# In short: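 Read-out: CCF4 FRET ratio (460 nm/530 nm) after 1 h RT dye loading, used for %activity and AC50 from titration series. Cells: Jurkat NFAT-β-lactamase/M1 line, treated with compound plus 1 uM carbachol for 5 h, 37 °C.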
# [5] = Stat Signaling Pathway (AID 446); details: ME-180 (cervical carcinoma) SIE beta-lactamase reporter, IL-6 stimulated, 5 h; series mostly up to 17.2 µM;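 further: ME-180 cervical cancer cells given 40 pM IL-6 alongside compound; SIE-controlled beta-lactamase reporter measured as 460/530 nm FRET emission ratio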
# In short: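 Normalization used AC90 stimulation (300 pM IL-6) and AC90 inhibition (125 nM pan-JAK inhibitor at 40 pM IL-6). The underlying signal is SIE-driven beta-lactamase in ME-180 cells after 5 h IL-6 exposure with compound.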
# [6] = target: Glucocorticoid receptor (Homo sapiens) (UniProt P04150); assay: GR-GFP Redistribution (AID 450;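 active means compounds whose dose series gives a full or clear partial fitted curve of increased nuclear translocation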; further: potency means the concentration at half of the fitted maximal effect); details: U2OS GR-GFP nuclear translocation, laser cytometry, 2 h
# [7] = target: Glucocorticoid receptor (Homo sapiens) (UniProt P04150); assay: GR-EFC Redistribution (AID 451; calls by dose curve; further: potency means the concentration at half of the fitted maximal effect); details: CHO-K1 GR-EFC translocation, beta-gal luminescence, 2 h
# In short: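 Translocation of GR-ED fusion to nuclear EA restores b-gal, read by luminescence after 1 h room-temperature detection. Engineered CHO-K1 biosensor cells, 1,000/well, exposed 2 h at 37 C to titrations up to 46 uM final.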
# [8] = target: Mitogen-activated protein kinase 10 (Mus musculus) (UniProt Q61831); assay: JNK3 AlphaScreen Assay (AID 530); details: JNK3 lysate, c-Jun phosphorylation; series mostly up to 57.1 µM;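 further: kinase came from lysate of stimulated human HepG2 cells; signal reports phosphorylation of biotinylated GST-cJun 1-79 at Ser73 with 10 µM ATP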
# In short: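 Kinase buffer: 20 mM Tris-HCl pH 7.6, 10 mM MgCl2, 1 mM DTT, 0.1 mM Na3VO4, 0.01% Tween-20; ATP 10 uM. Substrate biotin-GST-cJun(1-79), enzyme from activated HepG2 lysates. Detection by Ser73 phospho-antibody AlphaScreen.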
# [9] = target: 3',5'-cyclic-AMP phosphodiesterase 4B (Homo sapiens) (UniProt Q07343); assay: qHTS Assay for Inhibitors of PDE-IV (AID 607; active means well fitted activation curve with a large enough effect in the main read-out, with a control signal flat, not every such curve was filed as active); details: HEK293 ACTOne CNG channel cells, membrane potential fluorescence; series mostly up to 22.9 µM
# In short: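 HEK293 ACTOne cells with CNG channel (1000/well), endogenous PDE4; membrane potential dye, compounds up to 22.9 uM final. Fluorescence Ex 535/Em 590; RO 20-1724 (100 uM final) as reference.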
# [10] = target: Cytochrome P450 2C19 (Homo sapiens) (UniProt P33261); assay: qHTS Assay for Inhibitors and Substrates of Cytochrome P450 2C19 (AID 899; active means well fitted curve in the direction sought with a large enough effect; an effect the other way counts as inactive or inconclusive; further: nearly all actives have a fitted effect of over 60% in size); details: recombinant CYP2C19, luciferin-H EGE luminescence; series mostly up to 11.4 µM
# In short: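 Reactions contain 5nM enzyme, 10uM Luciferin-H EGE (KM) and 50mM KPO4; compound preincubates 10 min at 37C, NADPH regeneration starts turnover for 60 min. Luminescence after detection reagent gives activity.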
# [11] = target: Cytochrome P450 3A4 (Homo sapiens) (UniProt P08684); assay: qHTS Assay for Inhibitors and Substrates of Cytochrome P450 3A4 (AID 884; active means well fitted curve in the direction sought with a large enough effect; an effect the other way counts as inactive or inconclusive; further: nearly all actives have a fitted effect of over 50% in size; further: potency means the concentration at half of the fitted maximal effect); details: recombinant CYP3A4, Luciferin-PPXE luminescence; series mostly up to 57.1 µM
# In short: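 Luminescent readout of luciferin produced by CYP3A4 (20 nM) dealkylation of Luciferin-PPXE, 25 uM (its KM). NADPH-driven reaction ran 60 min at RT after 10 min compound preincubation; data scaled to 57 uM ketoconazole as 100% inhibition.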
# [12] = target: Cytochrome P450 3A4 (Homo sapiens) (UniProt P08684); assay: qHTS Assay for Activators of Cytochrome P450 3A4 (AID 885; active means well fitted curve in the direction sought with a large enough effect; an effect the other way counts as inactive or inconclusive; further: nearly all actives have a fitted effect of over 65% in size); details: recombinant CYP3A4, Luciferin-PPXE luminescence, 60 min; series mostly up to 57.1 µM
# In short: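 Human CYP3A4 dealkylates Luciferin-PPXE to luciferin, which luciferase detection converts to light. Substrate was at its KM (25uM), buffer 200mM KPO4, reaction 60 min at RT.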
# [13] = Confirmation and Secondary Assay for Modulators of Hemoglobin Beta Chain Splicing at IVS2 654 locus (AID 910; active means well fitted curve in the direction sought with a large enough effect; an effect the other way counts as inactive or inconclusive;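 further: HeLa cells stably carrying EGFP split by mutant beta-globin IVS2-654 intron; per-well total GFP intensity by laser scanning cytometry after 2-day treatment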); details: HeLa EGFP-654 splicing reporter, GFP fluorescence, 48 h; series mostly up to 46.1 µM
# In short: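 Readout: per-well total peak green fluorescence (488 nm ex, 500–520 nm em) from objects 5–250 µm, reflecting correct splicing of an EGFP-654 reporter. Compounds were applied for 2 days at 37 °C to overnight-plated HeLa EGFP-654 cells; controls were DMSO and 500 nM IVS2-654 PNA.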
# [14] = Confirmation and Secondary Assay for Modulators of Hemoglobin Beta Chain Splicing at IVS2 705 locus (AID 930; active means well fitted curve in the direction sought with a large enough effect; an effect the other way counts as inactive or inconclusive;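 further: HeLa cells stably expressing the EGFP-705 splicing reporter; GFP fluorescence per well restored by corrected splicing of the IVS2-705 intron in EGFP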); details: HeLa EGFP-705 splicing reporter, GFP fluorescence, 48 h; series mostly up to 46.1 µM
# In short: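 Assay measures total GFP intensity per well in HeLa EGFP-705 cells after 2 days with compound; mis-splicing normally truncates EGFP, so fluorescence indicates corrected splicing.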
# [15] = target: Guanine nucleotide-binding protein G(i) subunit alpha-1 (Homo sapiens) (UniProt P63096); assay: qHTS Assay for Inhibitors of RGS12 GoLoco Motif Activity (Green Fluorophore) (AID 879; active means well fitted curve in the direction sought with a large enough effect; an effect the other way counts as inactive or inconclusive;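 further: negative values mean loss of peptide binding seen as reduced polarization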); details: Galphai1/FITC-RGS12 GoLoco peptide, fluorescence polarization; series mostly up to 57.1 µM
# In short: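 A drop in FITC polarization marked displacement of the FITC-tagged RGS12 GoLoco peptide (10 nM) from Gαi1 (50 nM). Compounds were incubated 10 min at room temperature in Tris pH 7.5 buffer containing 150 mM NaCl, 0.1 mM GDP and 0.05% NP40; unlabeled peptide titration served as control.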
# [16] = qHTS Assay for Identification of Small Molecule Antagonists for NFkB Signaling Pathway (AID 895; active means well fitted inhibition curve with a large enough effect in the signal ratio, with a control signal flat, not every such curve was filed as active; the % refers to the signal ratio); details: NFkB beta-lactamase reporter cells, FRET ratio 460/530, stimulated with 10 pM TNF alpha; series mostly up to 38.3 µM
# In short: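 Beta-lactamase reporter read-out (460 and 530 nm emission ratio, 405 nm excitation, 2 hrs substrate loading RT) after 5 hr stimulation with 10 pM TNF alpha in compound-treated NFkB-bla ME-180 cells in low-serum medium.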
# [17] = qHTS Assay for Identification of Small Molecule Agonists for Thrombopoietin (TPO) Signaling Pathway (AID 917; active means well fitted curve in the direction sought with a large enough effect; an effect the other way counts as inactive or inconclusive; further: potency means the concentration at half of the fitted maximal effect); details: TPO signaling pathway reporter cells, agonist qHTS; stimulated with TPO at its EC50
# In short: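 Luciferase reporter (Glycoprotein IIb promoter) in IL-3-deprived Ba/F3 cells carrying human TPO receptor; compounds co-added with 26 pM TPO, incubated 24 h, 37 C. Steadylite luminescence measured after 10 min.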
# [18] = target: Muscarinic acetylcholine receptor M1 (Rattus norvegicus) (UniProt P08482); assay: qHTS Assay for Antagonists of Acetylcholine Muscarinic M1 Receptor: Measurement of IP-One Response (AID 944; active means well fitted curve in the direction sought with a large enough effect; an effect the other way counts as inactive or inconclusive; further: nearly all actives have a fitted effect of over 75% in size); details: CHO-M1 cells, IP-One HTRF, antagonist mode; series mostly up to 46.1 µM
# In short: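 Read-out: HTRF competition between d2-IP1 and Eu-cryptate anti-IP1 antibody, emission 620 and 665 nm. Stimulus was carbachol, EC80 (200 nM), for 30 min in M1-CHO cells (rat receptor), after 10 min compound pre-treatment.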
# [19] = target: Pyruvate kinase (Leishmania mexicana) (UniProt Q27686); assay: qHTS Validation Assay for Inhibitors of Leishmania Mexicana Pyruvate Kinase (AID 945; active means well fitted curve in the direction sought with a large enough effect; an effect the other way counts as inactive or inconclusive); details: purified L. mexicana pyruvate kinase, enzyme activity, E451W mutant enzyme; series mostly up to 57.5 µM
# In short: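 Pyruvate kinase activity of E451W LmPYK (0.2 nM) was followed as ATP output after 1 h at room temperature with 0.5 mM PEP and 0.1 mM ADP, detected by PKLight luminescence.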
# [20] = target: Pyruvate kinase PKM (Homo sapiens) (UniProt P14618); assay: qHTS Assay for Activators of Human Muscle Pyruvate Kinase (AID 954; active means well fitted curve in the direction sought with a large enough effect, not every such curve was filed as active); details: purified human muscle pyruvate kinase, luciferase-coupled luminescence, 1 h; series mostly up to 57.5 µM
# In short: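 Compound pinned into substrate mix (0.5 mM PEP, 0.1 mM ADP), then 0.1 nM PKM2 added; 1 h, RT. Stop/detection luciferase reagent added, luminescence read. Normalized to no-inhibition and no-enzyme or reference-inhibitor controls.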
# Cytochrome P450 1A2 (Homo sapiens), sequence (P05177 whole entry, looked up): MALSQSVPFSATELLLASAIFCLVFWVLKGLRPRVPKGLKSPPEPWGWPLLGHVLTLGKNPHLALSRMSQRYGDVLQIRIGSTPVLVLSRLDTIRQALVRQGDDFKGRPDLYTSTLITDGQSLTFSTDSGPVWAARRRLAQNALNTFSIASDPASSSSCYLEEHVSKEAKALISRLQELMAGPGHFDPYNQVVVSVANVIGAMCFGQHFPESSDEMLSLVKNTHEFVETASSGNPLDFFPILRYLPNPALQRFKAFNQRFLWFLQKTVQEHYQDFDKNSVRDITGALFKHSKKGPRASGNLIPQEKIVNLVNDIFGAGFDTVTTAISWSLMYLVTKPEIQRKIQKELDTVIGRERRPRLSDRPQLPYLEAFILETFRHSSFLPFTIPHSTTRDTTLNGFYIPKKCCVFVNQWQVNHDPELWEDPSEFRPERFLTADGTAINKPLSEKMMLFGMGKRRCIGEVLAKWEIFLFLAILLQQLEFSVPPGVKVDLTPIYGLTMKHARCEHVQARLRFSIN
# Cytochrome P450 3A4 (Homo sapiens), sequence (P08684 whole entry, looked up): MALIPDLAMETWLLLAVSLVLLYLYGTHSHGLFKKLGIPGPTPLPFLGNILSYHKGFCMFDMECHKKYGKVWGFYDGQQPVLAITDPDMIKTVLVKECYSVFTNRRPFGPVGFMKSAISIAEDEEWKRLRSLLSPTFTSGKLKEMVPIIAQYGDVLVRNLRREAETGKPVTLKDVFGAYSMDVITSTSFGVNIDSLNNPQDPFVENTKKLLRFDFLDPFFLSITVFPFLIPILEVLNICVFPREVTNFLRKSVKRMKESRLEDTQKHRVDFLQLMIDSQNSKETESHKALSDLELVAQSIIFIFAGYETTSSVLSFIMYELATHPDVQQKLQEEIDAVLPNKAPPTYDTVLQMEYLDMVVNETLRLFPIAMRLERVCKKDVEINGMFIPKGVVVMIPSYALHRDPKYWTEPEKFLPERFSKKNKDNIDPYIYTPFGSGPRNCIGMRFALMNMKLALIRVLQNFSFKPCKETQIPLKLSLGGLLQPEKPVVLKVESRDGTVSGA
# 3',5'-cyclic-AMP phosphodiesterase 4B (Homo sapiens), sequence (Q07343 whole entry, looked up): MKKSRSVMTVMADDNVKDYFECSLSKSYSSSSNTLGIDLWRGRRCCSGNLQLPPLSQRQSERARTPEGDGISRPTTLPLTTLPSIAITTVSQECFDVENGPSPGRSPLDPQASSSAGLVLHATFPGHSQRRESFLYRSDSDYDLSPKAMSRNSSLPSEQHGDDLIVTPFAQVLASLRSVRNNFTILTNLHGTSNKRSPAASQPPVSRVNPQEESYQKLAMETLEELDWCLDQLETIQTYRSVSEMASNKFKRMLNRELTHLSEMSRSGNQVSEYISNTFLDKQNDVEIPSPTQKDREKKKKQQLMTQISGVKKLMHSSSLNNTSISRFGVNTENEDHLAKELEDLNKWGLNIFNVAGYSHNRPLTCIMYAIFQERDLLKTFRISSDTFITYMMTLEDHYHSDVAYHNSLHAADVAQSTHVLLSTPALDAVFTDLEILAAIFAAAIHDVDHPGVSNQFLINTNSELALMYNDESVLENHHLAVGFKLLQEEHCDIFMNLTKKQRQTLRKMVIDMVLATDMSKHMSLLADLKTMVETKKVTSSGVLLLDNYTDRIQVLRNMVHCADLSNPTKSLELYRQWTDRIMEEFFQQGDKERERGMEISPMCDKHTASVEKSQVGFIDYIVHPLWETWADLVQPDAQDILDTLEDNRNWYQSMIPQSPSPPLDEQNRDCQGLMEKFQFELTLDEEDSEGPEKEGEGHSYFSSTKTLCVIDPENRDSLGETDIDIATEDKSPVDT
# Glucocorticoid receptor (Homo sapiens), sequence (P04150 whole entry, looked up, the tested form may be a part): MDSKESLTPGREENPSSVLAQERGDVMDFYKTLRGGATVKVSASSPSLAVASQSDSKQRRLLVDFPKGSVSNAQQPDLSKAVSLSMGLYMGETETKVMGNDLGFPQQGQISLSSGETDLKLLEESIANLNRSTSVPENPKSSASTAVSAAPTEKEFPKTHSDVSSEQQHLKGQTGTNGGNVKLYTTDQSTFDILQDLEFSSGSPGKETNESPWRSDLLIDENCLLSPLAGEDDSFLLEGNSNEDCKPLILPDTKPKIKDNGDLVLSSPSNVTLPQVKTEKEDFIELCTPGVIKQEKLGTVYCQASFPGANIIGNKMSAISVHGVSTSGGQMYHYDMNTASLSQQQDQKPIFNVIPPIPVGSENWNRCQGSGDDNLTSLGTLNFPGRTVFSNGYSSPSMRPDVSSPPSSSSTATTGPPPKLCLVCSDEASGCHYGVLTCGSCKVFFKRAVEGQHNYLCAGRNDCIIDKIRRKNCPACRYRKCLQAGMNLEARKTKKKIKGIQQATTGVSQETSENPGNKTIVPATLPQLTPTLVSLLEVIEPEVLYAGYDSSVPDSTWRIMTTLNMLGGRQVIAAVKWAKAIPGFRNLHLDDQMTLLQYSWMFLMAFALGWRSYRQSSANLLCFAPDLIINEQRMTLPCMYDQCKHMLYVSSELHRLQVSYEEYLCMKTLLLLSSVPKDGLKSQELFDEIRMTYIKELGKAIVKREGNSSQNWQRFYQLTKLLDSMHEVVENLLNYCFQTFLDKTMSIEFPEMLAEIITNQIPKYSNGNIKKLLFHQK
# Lysosomal acid glucosylceramidase (Homo sapiens), sequence (P04062 whole entry, looked up): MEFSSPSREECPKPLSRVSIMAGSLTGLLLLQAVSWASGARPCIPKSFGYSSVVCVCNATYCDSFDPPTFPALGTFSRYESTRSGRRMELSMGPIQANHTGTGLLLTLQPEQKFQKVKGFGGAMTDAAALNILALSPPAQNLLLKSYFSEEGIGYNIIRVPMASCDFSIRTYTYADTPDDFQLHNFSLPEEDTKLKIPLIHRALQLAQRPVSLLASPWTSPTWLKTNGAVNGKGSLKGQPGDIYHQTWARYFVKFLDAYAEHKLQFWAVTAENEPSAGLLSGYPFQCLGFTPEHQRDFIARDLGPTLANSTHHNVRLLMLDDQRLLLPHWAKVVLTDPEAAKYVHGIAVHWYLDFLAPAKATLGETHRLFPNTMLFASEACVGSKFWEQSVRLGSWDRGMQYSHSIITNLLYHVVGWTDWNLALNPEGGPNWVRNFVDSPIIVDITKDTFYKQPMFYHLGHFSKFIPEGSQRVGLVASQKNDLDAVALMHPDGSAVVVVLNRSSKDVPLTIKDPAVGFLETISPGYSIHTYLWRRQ
# Muscarinic acetylcholine receptor M1 (Rattus norvegicus), sequence (P08482 whole entry, looked up): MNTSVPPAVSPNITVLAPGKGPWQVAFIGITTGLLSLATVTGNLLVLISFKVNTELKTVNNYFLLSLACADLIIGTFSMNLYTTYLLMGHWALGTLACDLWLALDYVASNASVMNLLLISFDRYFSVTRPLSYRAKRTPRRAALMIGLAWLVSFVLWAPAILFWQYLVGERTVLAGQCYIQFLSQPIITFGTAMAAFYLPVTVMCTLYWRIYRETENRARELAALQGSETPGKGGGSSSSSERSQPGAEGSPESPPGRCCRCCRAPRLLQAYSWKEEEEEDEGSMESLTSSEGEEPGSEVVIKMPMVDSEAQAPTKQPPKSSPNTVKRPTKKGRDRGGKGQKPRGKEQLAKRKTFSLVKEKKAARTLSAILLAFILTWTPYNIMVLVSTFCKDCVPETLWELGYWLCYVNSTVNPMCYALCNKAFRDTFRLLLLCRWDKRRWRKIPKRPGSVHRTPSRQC
# Pyruvate kinase PKM (Homo sapiens), sequence (P14618 whole entry, looked up): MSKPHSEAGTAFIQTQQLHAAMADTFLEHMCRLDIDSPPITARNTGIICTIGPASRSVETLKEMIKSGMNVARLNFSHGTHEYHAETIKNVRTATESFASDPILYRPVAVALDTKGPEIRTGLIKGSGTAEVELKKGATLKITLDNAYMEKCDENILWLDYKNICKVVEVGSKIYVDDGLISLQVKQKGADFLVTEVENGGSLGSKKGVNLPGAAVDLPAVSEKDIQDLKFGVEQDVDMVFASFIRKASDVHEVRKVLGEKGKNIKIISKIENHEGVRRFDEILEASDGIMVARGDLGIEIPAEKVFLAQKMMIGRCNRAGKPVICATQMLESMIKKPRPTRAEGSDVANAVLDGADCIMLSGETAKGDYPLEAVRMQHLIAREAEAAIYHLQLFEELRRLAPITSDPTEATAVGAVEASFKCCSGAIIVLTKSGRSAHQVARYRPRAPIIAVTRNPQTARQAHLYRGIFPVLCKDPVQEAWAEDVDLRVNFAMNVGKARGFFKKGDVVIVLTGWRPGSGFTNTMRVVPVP
# Cytochrome P450 2C19 (Homo sapiens), sequence (P33261 whole entry, looked up): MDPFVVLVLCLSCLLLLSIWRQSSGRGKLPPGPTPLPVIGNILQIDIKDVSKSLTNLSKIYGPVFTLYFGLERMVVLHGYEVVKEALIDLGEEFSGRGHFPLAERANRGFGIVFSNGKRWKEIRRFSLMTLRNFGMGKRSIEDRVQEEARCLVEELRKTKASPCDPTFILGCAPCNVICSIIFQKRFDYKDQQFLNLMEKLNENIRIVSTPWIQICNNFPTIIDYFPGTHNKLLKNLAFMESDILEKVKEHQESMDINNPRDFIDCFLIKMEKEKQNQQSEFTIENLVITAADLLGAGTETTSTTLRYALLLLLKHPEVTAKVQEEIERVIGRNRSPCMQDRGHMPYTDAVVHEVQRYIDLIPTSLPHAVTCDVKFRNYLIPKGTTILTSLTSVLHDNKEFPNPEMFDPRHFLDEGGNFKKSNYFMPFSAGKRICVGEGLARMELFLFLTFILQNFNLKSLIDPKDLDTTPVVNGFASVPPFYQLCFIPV
# Guanine nucleotide-binding protein G(i) subunit alpha-1 (Homo sapiens), sequence (P63096 whole entry, looked up): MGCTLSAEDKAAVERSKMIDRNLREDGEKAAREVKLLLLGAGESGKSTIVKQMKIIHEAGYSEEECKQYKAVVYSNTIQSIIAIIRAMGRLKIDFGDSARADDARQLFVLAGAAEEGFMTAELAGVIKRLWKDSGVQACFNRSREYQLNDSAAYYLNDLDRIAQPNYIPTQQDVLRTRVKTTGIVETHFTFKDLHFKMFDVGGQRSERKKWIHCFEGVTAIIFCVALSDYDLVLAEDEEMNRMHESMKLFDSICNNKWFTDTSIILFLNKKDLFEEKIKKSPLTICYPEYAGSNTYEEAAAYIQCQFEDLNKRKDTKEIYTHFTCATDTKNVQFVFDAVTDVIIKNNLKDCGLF
compound,measurement,setting,value
O=C(O)[C@H](Cc1c[nH]c2ccccc12)N1C(=O)c2ccccc2C1=O,Potency,[1],> 11.4 µM
same,outcome,[2],inactive
same,"activity change, negative = inhibition",[3],-8.3% [at 2.29 µM]
same,outcome,[4],inactive
same,outcome,[5],inactive
same,Potency,[6],> 46 µM
same,Potency,[7],> 9.22 µM
same,"activity change, negative = inhibition",[8],-0.545% [at 11.4 µM]
same,outcome,[9],inactive
same,outcome,[10],inactive
O=C(O)c1ccc2cc(-c3ccc(O)c(C45CC6CC(CC(C6)C4)C5)c3)ccc2c1,Potency,[11],31.6 µM (active)
same,outcome,[12],inactive
COC(=O)C[C@](O)(CCCC(C)(C)O)C(=O)O[C@@H]1C(OC)=C[C@]23CCCN2CCc2cc4c(cc2[C@H]13)OCO4,Potency,[3],inactive
same,Potency,[6],> 46 µM
same,Potency,[7],> 46 µM
same,outcome,[8],inactive
same,outcome,[9],inactive
Nc1ccc(S(=O)(=O)Nc2ncccn2)cc1,outcome,[2],inactive
same,Potency,[3],inactive
same,outcome,[4],inactive
same,outcome,[5],inactive
same,outcome,[8],inactive
same,outcome,[9],inactive
same,outcome,[13],inactive
same,outcome,[14],inactive
COc1c(N2C[C@@H]3CCCN[C@H]3C2)c(F)cc2c(=O)c(C(=O)O)cn(C3CC3)c12,Potency,[11],inactive
same,outcome,[13],inactive
same,outcome,[14],inactive
O=c1c2ccccc2nc2n1CCc1c-2[nH]c2ccccc12,Potency,[3],0.316 µM (active)
same,outcome,[4],inactive
same,outcome,[5],inactive
same,Potency,[6],> 46 µM
same,Potency,[7],> 46 µM
same,outcome,[8],inactive
same,outcome,[9],inactive
same,outcome,[15],inactive
same,outcome,[12],inactive
same,outcome,[16],inactive
same,Potency,[17],0.316 µM (active)
same,outcome,[18],inactive
same,outcome,[19],inactive
same,outcome,[20],inactive
CC(C)c1ccc(Cn2ccc3c4c(N)nc(NC5CC5)nc4ccc32)cc1,Potency,[3],1.58 µM (active)
same,Potency,[6],> 46 µM
same,Potency,[7],> 46 µM
same,outcome,[8],inactive
same,Potency,[11],6.31 µM (active)
same,outcome,[12],inactive
CC[C@@]1(O)C(=O)OCc2c1cc1n(c2=O)Cc2cc3cc(O)ccc3nc2-1,outcome,[14],inactive
CN(C)CCCN=c1c2ccccc2n(C)c2[nH]c(=O)n(C)c(=O)c12,Potency,[1],> 11.4 µM
same,outcome,[2],inactive
same,Potency,[3],5.01 µM (active)
same,Potency,[6],> 46 µM
same,Potency,[7],> 9.22 µM
same,"activity change, negative = inhibition",[8],0.481% [at 11.4 µM]
same,outcome,[9],inactive
C[C@H]1C[C@@H]2[C@@H]([C@@H](O)C[C@@]3(C)[C@H]2CC[C@]3(O)C(=O)CO)[C@@]2(C)C=CC(=O)C=C12,outcome,[2],inactive
same,outcome,[4],inactive
same,outcome,[5],inactive
same,outcome,[8],inactive
same,outcome,[9],inactive
Cc1coc2c1C(=O)C(=O)c1c-2ccc2c1CCCC2(C)C,Potency,[11],inactive
same,outcome,[13],inactive
same,outcome,[14],inactive

# From PubChem BioAssay (NCATS)
